Assay results: PubChem BioAssay AID1159580 (chemical genetic matrix, 2015)
Values joined by “and” are separate entries in the source; they are usually repeats but may differ in a detail not shown here. Identical values can stand only once. Screen size: about 5,500 compounds; about 2,000 (36%) were called active. About 18% were inconclusive and are not listed. Cut-off read from the data, not from the text of the source: active = normalized growth mostly below about 0.91 (no sharp cut-off); inconclusive = no clear call, values can overlap the other calls; inactive = mostly above about 0.92. Some of the results follow.

Assay: chemical genetic growth profiling, strain panel (AID 1159580);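 note: tested at 20 µM; growth read once vehicle control cultures reached saturation at 30 °C; 1 = growth at the plate median or of vehicle wells; lower values mean less growth of the strain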
Details: S. cerevisiae deletion strains, growth OD

Measured: normalized growth

CN1CC(=O)N=C1N
inactive: locus YAL013W, strain DEP1, stronger effect = lower value 1.01 | locus YAL021C, strain ccr4, stronger effect = lower value 1.01 | locus YAL026C, strain drs2, stronger effect = lower value 1.03 | locus YAL030W, strain snc1, stronger effect = lower value 1.02 | locus YBL061C, strain skt5, stronger effect = lower value 1.03 | locus YBR009C, strain hhf1, stronger effect = lower value 1.05 | locus YBR021W, strain FUR4, stronger effect = lower value 1 | locus YBR023C, strain chs3, stronger effect = lower value 1.03 | locus YBR171W, strain sec66, stronger effect = lower value 1.03 | locus YBR229C, strain ROT2, stronger effect = lower value 1 | locus YBR231C, strain swc5, stronger effect = lower value 1.03 | locus YBR279W, strain paf1, stronger effect = lower value 1.03 | locus YCL011C, strain gbp2, stronger effect = lower value 1.03 | locus YCL016C, strain dcc1, stronger effect = lower value 1.02 | locus YCL029C, strain bik1, stronger effect = lower value 0.986 | locus YCL061C, strain MRC1, stronger effect = lower value 1.01 | locus YCL069W, strain vba3, stronger effect = lower value 1.02 | locus YCR088W, strain abp1, stronger effect = lower value 1.01 | locus YDL005C, strain med2, stronger effect = lower value 1.02 | locus YDL035C, strain GPR1, stronger effect = lower value 1.01 | locus YDL040C, strain nat1, stronger effect = lower value 1.01 | locus YDL074C, strain BRE1, stronger effect = lower value 1.03 | locus YDL101C, strain DUN1, stronger effect = lower value 1.02 | locus YDL134C, strain PPH21, stronger effect = lower value 1 | locus YDL185W, strain tfp1, stronger effect = lower value 0.992 | locus YDL192W, strain arf1, stronger effect = lower value 1 | locus YDR001C, strain nth1, stronger effect = lower value 1.01 | locus YDR069C, strain doa4, stronger effect = lower value 1.04 | locus YDR101C, strain arx1, stronger effect = lower value 0.991 | locus YDR137W, strain rgp1, stronger effect = lower value 1.1 | locus YDR159W, strain sac3, stronger effect = lower value 1.05 | locus YDR162C, strain NBP2, stronger effect = lower value 1.02 | locus YDR195W, strain ref2 0.969 | locus YDR297W, strain sur2, stronger effect = lower value 1.02 | locus YDR318W, strain mcm21, stronger effect = lower value 0.997 | locus YDR334W, strain swr1, stronger effect = lower value 1.02 | locus YDR335W, strain msn5, stronger effect = lower value 1.03 | locus YDR388W, stronger effect = lower value 0.997 | locus YDR392W, strain spt3, stronger effect = lower value 1.02 | locus YDR502C, strain sam2, stronger effect = lower value 0.995 | locus YEL003W, strain gim4, stronger effect = lower value 1.04 | locus YEL037C, strain rad23, stronger effect = lower value 1.01 | locus YEL061C, strain CIN8 (second series), stronger effect = lower value 1.02 | locus YEL061C, strain CIN8, stronger effect = lower value 1.01 | locus YER015W, strain faa2, stronger effect = lower value 1.02 | locus YER016W, strain bim1, stronger effect = lower value 1.02 | locus YER110C, stronger effect = lower value 0.992 | locus YER111C, strain swi4, stronger effect = lower value 1.04 | locus YER155C, strain BEM2 (second series), stronger effect = lower value 1.06 | locus YER155C, strain BEM2, stronger effect = lower value 1.01 | locus YER167W, strain BCK2, stronger effect = lower value 1.01 | locus YFR010W, strain ubp6, stronger effect = lower value 1.03 | locus YGL078C, strain dbp3, stronger effect = lower value 0.995 | locus YGL086W, strain mad1, stronger effect = lower value 0.998 | locus YGL167C, strain pmr1, stronger effect = lower value 1.03 | locus YGL173C, strain kem1, stronger effect = lower value 1.03 | locus YGL227W, strain vid30, stronger effect = lower value 1.02 | locus YGL240W, strain doc1, stronger effect = lower value 1.05 | locus YGL248W, strain PDE1, stronger effect = lower value 1.01 | locus YGL253W, strain hxk2, stronger effect = lower value 1.02 | locus YGR078C, strain PAC10, stronger effect = lower value 1.01 | locus YGR135W, strain pre9, stronger effect = lower value 1 | locus YGR229C, strain SMI1, stronger effect = lower value 1.02 | locus YGR252W, strain gcn5, stronger effect = lower value 0.965 | locus YHR013C, strain ard1, stronger effect = lower value 1.06 | locus YHR027C, strain rpn1, stronger effect = lower value 1.02 | locus YHR030C, strain SLT2, stronger effect = lower value 1.01 and 0.962 | locus YHR079C, strain IRE1 (second series), stronger effect = lower value 0.994 | locus YHR079C, strain IRE1, stronger effect = lower value 0.966 | locus YHR094C, strain hxt1, stronger effect = lower value 0.994 | locus YHR129C, strain ARP1, stronger effect = lower value 1.01 | locus YHR142W, strain chs7, stronger effect = lower value 0.996 | locus YHR200W, strain rpn10, stronger effect = lower value 0.997 | locus YIL066C, strain RNR3, stronger effect = lower value 1.02 | locus YIL073C, strain SPO22, stronger effect = lower value 1.03 | locus YIL125W, strain kgd1, stronger effect = lower value 0.988 | locus YIR030C, strain dcg1, stronger effect = lower value 0.998 | locus YJL092W, strain hpr5, stronger effect = lower value 1.01 | locus YJL095W, strain BCK1 (second series), stronger effect = lower value 1.03 | locus YJL095W, strain BCK1, stronger effect = lower value 1.03 and 0.956 | locus YJL115W, strain asf1, stronger effect = lower value 1.02 | locus YJL129C, strain trk1, stronger effect = lower value 1.04 | locus YJL134W, strain LCB3, stronger effect = lower value 1.01 | locus YJL154C, strain vps35, stronger effect = lower value 1.02 | locus YJL164C, strain tpk1, stronger effect = lower value 1.05 | locus YJL166W, strain qcr8, stronger effect = lower value 1.03 | locus YJL168C, strain set2, stronger effect = lower value 1 | locus YJL187C, strain SWE1 (second series), stronger effect = lower value 1.02 | locus YJL187C, strain SWE1, stronger effect = lower value 1.03
